Consider 19 compounds from PubChem BioAssay (NCATS).

What all share (assay): Primary qHTS to identify gynecologic anti-cancer compounds using libraries of approved drugs and bioactive compounds (AID 1345084); further: nearly all actives have a fitted effect of over 55% in size
(In general: In qHTS, concentration-response curves come from the screen itself.)

One assay deals with CASKI. The note with it: Gynecologic cancer cell panel viability, ATPlite luminescence, 48 h; series mostly up to 57.5 µM. The essentials: (§1)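 Cell viability after 48 h drug treatment, ATPlite luminescence readout; five doses.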
Background: Cellular ATP, detected with luciferase, serves as a proxy for viable cell number.

Another assay relates to Es-2. The note with it: Gynecologic cancer cell panel viability, ATPlite luminescence, 48 h; series mostly up to 57.5 µM. In short, it runs like this:
as §1

The subject of a further assay is HeLa. The settings on record: Gynecologic cancer cell panel viability, ATPlite luminescence, 48 h; series mostly up to 57.5 µM. The essentials:
as §1

The subject of another assay is Hek293T. The note with it: Gynecologic cancer cell panel viability, ATPlite luminescence, 48 h, control line for the selectivity index; series mostly up to 57.5 µM. The essentials:
as §1

The next assay has as its system JEG-3. The settings on record: Gynecologic cancer cell panel viability, ATPlite luminescence, 48 h; series mostly up to 57.5 µM. The essentials: as §1
The next assay concerns OV90. The note with it: Gynecologic cancer cell panel viability, ATPlite luminescence, 48 h; series mostly up to 57.5 µM. In short, it runs like this: as §1
For another assay, the system named is PA-1. The note with it: Gynecologic cancer cell panel viability, ATPlite luminescence, 48 h; series mostly up to 57.5 µM. The essentials: as §1
A further assay concerns SKOV3. The note with it: Gynecologic cancer cell panel viability, ATPlite luminescence, 48 h; series mostly up to 57.5 µM. In short, it runs like this:
as §1

A further assay concerns Tov-21-G. The note with it: Gynecologic cancer cell panel viability, ATPlite luminescence, 48 h; series mostly up to 57.5 µM. The essentials: as §1
The test system of another assay is CAOV3. The settings on record: Gynecologic cancer cell panel viability, ATPlite luminescence, 48 h; series mostly up to 57.5 µM. The essentials:
as §1

Results filed as inconclusive are left out. The source made the active and inactive calls. The call rests on the fitted dose curve; in most records, active means well fitted cell-killing curve with a large enough effect; inconclusive means small, poorly fitted or top-dose-only effect, or effect the other way; inactive means flat fitted curve, though single readings scatter.
Potency means the concentration at half of the fitted maximal effect.

Take `C[C@]12C=CC(=O)C=C1CC[C@@H]1[C@@H]2CC[C@@]2(C)[C@H]1CC[C@]2(C)O`: the Potency result in the assay on CASKI, in the assay with Es-2, in the assay with HeLa, with Hek293T, in the assay on JEG-3 and with OV90 was “inactive” in each case. Also, the Potency entry in the assay on PA-1, with SKOV3 and in the assay with Tov-21-G was “inactive” throughout.
As to `C[C@]12CC[C@H]3[C@@H](CCC4=CC(=O)CC[C@@]43C)[C@@H]1CC[C@@H]2C(=O)O`, the Potency entry in the assay on CAOV3, in the assay on CASKI, in the assay on Es-2, in the assay on Hek293T, with JEG-3 and in the assay on OV90 was “inactive” each time. Besides, the Potency result in the assay on PA-1, with SKOV3 and in the assay with Tov-21-G was “inactive” in each case.
For `CCOC(=O)c1cncn1C(C)c1ccccc1` (stereo not given), the Potency result with CASKI, with Es-2, in the assay with HeLa, with Hek293T, with JEG-3 and with OV90 was “inactive” throughout. For the same compound, the Potency entry in the assay with PA-1, in the assay on SKOV3 and with Tov-21-G was “inactive” each time.
As to `ClC1=C(Cl)C2(Cl)C(CBr)CC1(Cl)C2(Cl)Cl` (stereo not given), the Potency result with CASKI, with Es-2, with HeLa, with Hek293T, in the assay with JEG-3 and in the assay with OV90 was “inactive” each time. The Potency entry with PA-1, with SKOV3 and in the assay on Tov-21-G was “inactive” in each case.
With `COc1cc(CC(C)N)c(OC)cc1Br` (stereo not given), the Potency entry with CAOV3, in the assay on Es-2, with JEG-3 and with OV90 was “inactive” each time. The Potency in the assay on HeLa is 25.1 µM (active).
Turning to `CCC(=O)C(CCN(C)C)(c1ccccc1)c1ccccc1`, the Potency result with CASKI, with Es-2, in the assay on HeLa, in the assay with Hek293T, in the assay on JEG-3 and in the assay on OV90 was “inactive” each time. The Potency entry in the assay on PA-1, in the assay with SKOV3 and with Tov-21-G was “inactive” each time.
Take `CC#C[C@]1(O)CC[C@H]2[C@@H]3C[C@H](C)C4=CC(=O)CC[C@]4(C)[C@H]3CC[C@@]21C`: the Potency result in the assay with CAOV3, with CASKI, in the assay with Es-2, in the assay on Hek293T and with Tov-21-G was “inactive” each time. For the same compound, the Potency in the assay on HeLa was 6.31 µM (active); in the assay with PA-1, 25.1 µM (active).
On to `CN1C[C@@H](NS(=O)(=O)N(C)C)C[C@@H]2c3cccc4c3c(cn4C)C[C@H]21`, for which the Potency result in the assay with CASKI, in the assay with Es-2, in the assay on HeLa, in the assay on Hek293T, in the assay on JEG-3 and in the assay with OV90 was “inactive” each time. The Potency result with PA-1, in the assay on SKOV3 and in the assay with Tov-21-G was “inactive” each time.
In the case of `Cc1ccc([N+](=O)[O-])[c]2c1[O][Hg]2`, the Potency was 7.94 µM (active) with CASKI; 5.62 µM (active) with Es-2; 20 µM (active) with HeLa; 5.62 µM (active) in the assay with Hek293T; 3.55 µM (active) with JEG-3; 12.6 µM (active) in the assay on OV90. For the same compound, the Potency was 2.82 µM (active) in the assay with PA-1, 3.98 µM (active) in the assay on SKOV3 and 2 µM (active) with Tov-21-G.
As for `COc1ccc(CN2CCNCC2)c(OC)c1OC`, the Potency entry in the assay on CASKI, in the assay with Es-2, in the assay on HeLa, in the assay with Hek293T, in the assay on JEG-3 and in the assay on OV90 was “inactive” in each case. The Potency result with PA-1, in the assay with SKOV3 and in the assay on Tov-21-G was “inactive” throughout.
On to `C[N+](C)(C)CCOC(=O)C(O)(c1ccccc1)c1ccccc1`, for which the Potency result in the assay on CASKI, in the assay with Es-2, with HeLa, in the assay on Hek293T, in the assay with JEG-3 and with OV90 was “inactive” in each case. Besides, the Potency entry in the assay on PA-1, in the assay with SKOV3 and with Tov-21-G was “inactive” each time.
Regarding `CCCCCCCCC(=O)NCc1ccc(O)c(OC)c1`, the Potency entry in the assay with CAOV3, in the assay with CASKI, in the assay on HeLa, in the assay with Hek293T, in the assay on JEG-3 and in the assay on OV90 was “inactive” each time. The Potency result with Tov-21-G is “inactive”.
Take `CCO[C@H]1O[C@@H]2OC3(C)CC[C@H]4[C@H](C)CC[C@@H]([C@H]1C)[C@@]24OO3`: the Potency result with CAOV3, in the assay with CASKI, in the assay on Es-2, in the assay on HeLa, in the assay on JEG-3 and in the assay on OV90 was “inactive” throughout. Moreover, the Potency entry with PA-1, with SKOV3 and with Tov-21-G was “inactive” throughout.
Take `O=C(CBr)Nc1ccc(Cl)cc1C(=O)c1ccccc1F`: the Potency result in the assay on CASKI, in the assay with Es-2, with HeLa, in the assay with Hek293T, in the assay on JEG-3 and in the assay with OV90 was “inactive” each time. Also, the Potency entry in the assay with PA-1, with SKOV3 and in the assay with Tov-21-G was “inactive” each time.
Turning to `O=C(CCl)c1ccc(Cl)cc1Cl`, the Potency result with CASKI, with Es-2, in the assay with HeLa, in the assay on Hek293T, in the assay with JEG-3 and with OV90 was “inactive” in each case. In addition, the Potency result with PA-1, with SKOV3 and in the assay with Tov-21-G was “inactive” in each case.
For `C[C@@H]1C[C@@H]([C@H](O)CC2CC(=O)NC(=O)C2)C(=O)[C@@H](C)C1`, the Potency with CAOV3 was 25.1 µM (active); in the assay with Es-2, 0.794 µM (active); with Hek293T, 0.501 µM (active); in the assay with OV90 it was 0.631 µM (active); in the assay on PA-1, 0.708 µM (active); in the assay with SKOV3, 2.82 µM (active). The Potency in the assay on Tov-21-G was 0.501 µM (active). Also, in the assay on JEG-3, the Potency entry was “inactive”.
Turning to `CNC(=O)NC(O)C(Cl)(Cl)Cl` (stereo not given), the Potency entry with CAOV3, in the assay on CASKI, in the assay with Es-2, in the assay on HeLa, in the assay on JEG-3 and in the assay with OV90 was “inactive” throughout. Also, the Potency result with PA-1, in the assay with SKOV3 and with Tov-21-G was “inactive” in each case.
Consider `CCCN(CCC)CCc1c[nH]c2ccccc12`, for which the Potency entry in the assay with CAOV3, in the assay on CASKI, in the assay on Es-2, in the assay on HeLa, in the assay on Hek293T and with JEG-3 was “inactive” each time. Also, the Potency result with Tov-21-G was “inactive”.
Regarding `COc1cc(N)c(Cl)cc1C(=O)NC1CN2CCC1CC2` (stereo not given), the Potency result in the assay on CASKI, in the assay with Es-2, with HeLa, in the assay with Hek293T, in the assay on JEG-3 and in the assay on OV90 was “inactive” each time. For the same compound, the Potency entry in the assay with PA-1, with SKOV3 and with Tov-21-G was “inactive” each time.
